Results as given in the supplement of paper PMC3334620.
In all, about 33,000 sequences were measured (“E-score (-0.5 to 0.5)”: median about -0.013, highest 2% from about 0.3 on). Only a selection was taken, and the highest values are over-represented in it overall.

Molecular target: T1, Msn1 (UniProt P22148)
T1 sequence: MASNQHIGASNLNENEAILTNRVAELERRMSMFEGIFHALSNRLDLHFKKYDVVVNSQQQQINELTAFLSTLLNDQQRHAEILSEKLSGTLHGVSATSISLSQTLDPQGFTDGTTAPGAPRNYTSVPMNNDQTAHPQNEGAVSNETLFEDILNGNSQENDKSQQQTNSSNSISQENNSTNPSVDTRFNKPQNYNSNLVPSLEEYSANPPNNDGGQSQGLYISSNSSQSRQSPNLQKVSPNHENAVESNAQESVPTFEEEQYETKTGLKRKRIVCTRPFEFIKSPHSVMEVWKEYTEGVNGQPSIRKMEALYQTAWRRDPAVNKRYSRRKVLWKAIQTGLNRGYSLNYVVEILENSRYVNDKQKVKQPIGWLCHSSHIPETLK
Experiment: PBM E-score (8-mer binding enrichment) (E-score (-0.5 to 0.5)); higher = stronger / more preferred TF binding
Conditions: protein concentration: 200 nM; construct: GST-full length
Experimental: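 Universal 'all 10-mer' protein binding microarrays (Agilent AMADID 015681) probed with GST-tagged S. cerevisiae TFs (full-length or DBD) made by in vitro transcription/translation (PURExpress), about 100-200 nM. Bound TF was detected with fluorescent anti-GST. Each ungapped 8-mer (which stands for itself and its reverse complement) is scored by the PBM enrichment score (E-score), a modified Wilcoxon-Mann-Whitney statistic from -0.5 to +0.5, computed with the Universal PBM Analysis Suite. Scale: above 0.35 generally sequence-specific binding.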

Sequence | PBM E-score
CTTTTGAC | 0.0513
CACCCACA | -0.132
AAACCTTC | -0.288
AACATAGA | -0.021
CCAGGACA | 0.469
GTGTCCAA | 0.389
CTGGACAC | 0.29
AGTCAGAA | -0.0729
TCATGTCA | 0.252
CTCCTTTC | -0.214
CGCGGGCC | -0.105
TCCTCTAA | -0.0667
AAACGCCT | -0.0244
AGACAAAC | 0.446
AATGGACA | 0.438
CCAGTACA | 0.177
AGCTTGTC | 0.168
CAATAGCA | -0.168
TTGGAAAA | 0.0431
ATGTCAGG | 0.158
AAACATAC | -0.0227
TGCGGAAA | 0.0764
AGAGGTCG | -0.105
ATATTGCC | 0.0437
ACACAAAA | 0.296

Sequence | PBM E-score
CGGGGCCA | -0.157
ATGTCCCG | 0.474
GAAAGACA | 0.227
AGAGATAT | 0.0248
CGGACCTA | 0.00062
CAAATTTC | 0.184
GGACACAC | 0.382
AATGTCGC | 0.398
CAAGCGCA | 0.185
CATACTCA | 0.0936
GTTGAGGA | -0.00729
ACGACACT | 0.123
CTCCTAGA | -0.0389
GAGTGTCC | 0.232
CTTGTCGA | 0.0891
ACGGTTAA | -0.117
GTACATTA | 0.278
CTATGTAC | 0.189
GGGACTGA | -0.182
AATAGGAC | 0.387
CTTCGGGA | 0.15
AGACCCTG | -0.165
ACATGGAC | 0.326
ATAGGACA | 0.457
GAGGACTC | -0.078

Sequence | PBM E-score
GTCCTTAA | 0.433
GCCAAAGC | -0.0464
AATTTAAT | 0.298
ATTTACTA | 0.206
CGAGTGGC | -0.181
AACATACC | 0.107
CACATTAC | 0.0152
CATGACAC | 0.193
ATAGACTA | 0.00413
GGTGCGGA | -0.047
CGCGGACG | 0.181
CGAATAAA | 0.309
CTTTGCTA | -0.0573
TGGGGAAA | -0.0201
TATGTGAA | -0.121
GCATGGAC | 0.268
AGCTTTCC | -0.198
CTGACATA | 0.269
AAGCGAGA | -0.127
CTGTCAAA | 0.0466
TCAGCTCA | -0.149
AGATTGTA | 0.091
AATTGTGT | -0.0542
TGATGACA | 0.299
GTGAGGCA | -0.0279

Sequence | PBM E-score
CGTAGCTA | -0.123
AAAAATTC | 0.182
CGGATGTC | 0.348
ATAAAATG | 0.341
CGTGTCGC | 0.202
GGGGGACA | 0.287
GCAGGATA | -0.224
ACGTACAG | -0.0675
ATTGCTGC | -0.0878
AATATTAA | 0.318
GCGGACAC | 0.162
ATGTCTCG | 0.333
ATAAGTCG | 0.0746
ATAAAATA | 0.183
AGCCAATA | -0.113
CGTCCGGA | 0.331
CTCGACAG | -0.14
CCTAGCTC | -0.148
GAATGTAC | 0.342
CGAGGTAG | -0.251
AATTGTAG | 0.167
ATTATAAG | 0.103
CAATGTGG | 0.111
AAACATGT | 0.17
GATTTGCA | 0.0983

Sequence | PBM E-score
CCTGCTAC | 0.017
CGTGTTAA | -0.00332
GGGACATA | 0.488
CAGGCCGC | -0.144
AGGACACA | 0.472
GCAATGAA | 0.0712
ACGGTCAT | 0.0534
CAATGTAG | -0.109
TCACATAA | -0.0221
AAGACAGA | 0.216
GAAGTCCC | -0.0665
AAAGGACC | -0.105
GACAAGTC | 0.419
CTGTGACC | -0.115
ATGTCCAA | 0.485
GAGTGGCC | -0.224
AATGGAAT | 0.238
GTGACAGA | 0.161
ACTGGCAA | 0.0309
GTGTCCCA | 0.439
CCAAATTA | 0.193
GCGGGACA | 0.359
CCAATGTA | 0.0173
ACCTCCTG | -0.169
AGGACTAA | 0.309

Sequence | PBM E-score
GACATTCA | 0.449
CAATTGAG | -0.0282
AAGTGTCT | 0.257
CAGAGAAG | -0.18
CGAGTGCG | 0.0204
ACAATTGC | 0.191
GGTGTCTA | 0.0447
AGATTAAT | 0.0857
TATCGGGA | 0.178
AGCTCTAC | -0.104
AAGTCTAC | 0.0709
GGCAGCGA | -0.245
CATGCAGA | -0.0066
TCACTAGA | 0.0764
CACAAATC | 0.0687
GAGGGTAA | -0.114
CGTCCTGA | 0.102
ACTGAAGA | 0.147
CAAGGGCG | -0.191
CGAAGACA | 0.259
CCAAGGGC | -0.126
AGCTTGAT | -0.0595
CACCCAAC | -0.201
ACGTAGCG | -0.138
CGACACAC | 0.0525

Sequence | PBM E-score
CTTAGAGA | -0.00262
GGGTCCCA | -0.216
CGCATACG | -0.0304
ATATTCGG | 0.11
CTACAAAC | -0.0616
ATTTGCCC | 0.0584
ATTATGTC | 0.367
GGACACGA | 0.396
CGGACATA | 0.469
CACCAACG | 0.185
ATAGCACA | -0.0389
TCCCCAGA | -0.107
ATCTTGCG | -0.0566
CGTTACTC | -0.115
GAAGGACA | 0.471
TCGTGACA | 0.314
CAGAAGTA | 0.104
GCACATAC | -0.162
TGTATCAA | 0.325
GCTTTAGA | -0.0753
CCCAACGC | 0.0471
CATGGACA | 0.47
